Source: PubChem
An excerpt weighted towards active compounds, which were near 11% of everything screened.
ALOX12 inhib – blocks human 12-lipoxygenase activity; P18054; purified 12-hLO, xylenol orange hydroperoxide absorbance; Potency, µM (series often up to 57.1 µM), for the others: at the highest dose activity change, negative = inhibition, most hits filed as inhibitors; 150,000 compounds, 0.12% hits; AID 1452; also: potency is read from the fitted curve at half-maximal effect; nearly all actives have a fitted effect of over 55% in size
Target sequence (P18054 whole entry, looked up): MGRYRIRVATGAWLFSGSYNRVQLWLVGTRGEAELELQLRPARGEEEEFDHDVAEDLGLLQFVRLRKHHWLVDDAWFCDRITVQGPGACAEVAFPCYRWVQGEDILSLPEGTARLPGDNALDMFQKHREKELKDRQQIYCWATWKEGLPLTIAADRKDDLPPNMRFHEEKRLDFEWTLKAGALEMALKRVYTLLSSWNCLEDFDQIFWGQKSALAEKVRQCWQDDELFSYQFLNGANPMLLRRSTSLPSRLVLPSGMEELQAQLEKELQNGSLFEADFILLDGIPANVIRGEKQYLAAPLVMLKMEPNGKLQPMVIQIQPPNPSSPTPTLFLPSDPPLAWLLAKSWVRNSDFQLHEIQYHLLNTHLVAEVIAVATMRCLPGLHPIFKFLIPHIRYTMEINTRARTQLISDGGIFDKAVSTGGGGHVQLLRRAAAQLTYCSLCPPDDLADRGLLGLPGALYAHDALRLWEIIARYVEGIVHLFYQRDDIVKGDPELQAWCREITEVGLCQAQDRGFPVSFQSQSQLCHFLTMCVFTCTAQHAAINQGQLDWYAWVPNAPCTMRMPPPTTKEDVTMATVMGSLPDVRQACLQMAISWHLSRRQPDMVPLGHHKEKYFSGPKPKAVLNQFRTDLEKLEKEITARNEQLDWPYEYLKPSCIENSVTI
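Xylenol orange chromogenic assay: hydroperoxide from 12hLO oxidises Fe(II), giving red-shifted Fe(III)-XO absorbance. Conditions: 150 nM enzyme, 40 uM arachidonic acid, 25 mM Hepes pH 7.0, 0.01% Triton X-100, 30 min, room temperature.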
HPGD block – inhibitors of human 15-hydroxyprostaglandin dehydrogenase (HPGD); P15428; purified HPGD, NADH fluorescence kinetic, PGE2 substrate; Potency, µM, without a hit: top-dose activity change, negative = inhibition, usual class: inhibitors; 150,000 compounds, 4.3% hits; active = well fitted inhibition curve with a large enough effect, not every such curve was filed as active; inconclusive = small, poorly fitted or top-dose-only effect, or another doubt; inactive = no such curve, though single readings can be large or run the other way; also: potency is read from the fitted curve at half-maximal effect
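20 nM HPGD preincubated 15 min at room temperature with compound in 50 mM Tris-HCl pH 8, 0.01% Tween 20. Started with 1 mM NAD+ and 30 uM prostaglandin E2; NADH fluorescence (360/450 nm) read 5 times over 30-s intervals, last minus first.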
ALDH1A1 block – ALDH1A1 (human) enzyme inhibition; P00352; Purified ALDH1A1, NADH fluorescence, propionaldehyde substrate; Potency, µM (doses to about 75.3 µM), for inactives: at the top dose activity, negative = inhibition, most hits filed as inhibitors; 220,000 compounds, 7.3% hits; AID 1030; active = well fitted inhibition curve with a large enough effect, not every such curve was filed as active; inconclusive = small, poorly fitted or top-dose-only effect, or another doubt; inactive = no such curve, though single readings can be large or run the other way;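 also: potency is read from the fitted curve at half-maximal effect; plate controls were no enzyme wells and a reference inhibitor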
IMPase Li inh – cell-permeable IMPase inhibitors with lithium potentiation | CHO-M1 cells, IP1 TR-FRET (IP-One), carbachol + lithium | Potency, µM (series often up to 59.4 µM), inactives show top-dose activity, negative = IMPase inhibition, hits mostly inhibitors | 210,000 compounds, 0.35% hits | AID 1457;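 also: IP1 builds up when IMPase is blocked and the TR-FRET signal falls; potency is read from the fitted curve at half-maximal effect; plate controls were basal vehicle for no effect and high inhibitor control for full effect; nearly all actives have a fitted effect of over 50% in size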
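CHO-M1, 2000 cells/well, 16–30 h culture; cpd + low Li+, 30 min 37C; lysis with d2-IP1/Eu-anti-IP1 Ab, 10 min RT; TR-FRET 665/620 ratio and 620 channel; AC50 via Hill.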
IMPase inh – membrane-permeable compound that blocks inositol monophosphatase | CHO-M1 cells, IP1 accumulation, HTRF TR-FRET ratio | inhibition (IP1 accumulation), % at 46.1 µM | 120,000 tested, under 10 active | AID 901 | P97697; active = well fitted curve in the direction sought with a large enough effect in the signal ratio, not every such curve was filed as active; inconclusive = small, poorly fitted or top-dose-only effect, or a change in a side signal; inactive = no such curve, though single readings can be large or run the other way; the % refers to the signal ratio;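 also: cells stimulated with carbachol in lithium chloride buffer; plate controls were DMSO basal wells for no effect and reference inhibitor wells for full effect; higher means more IMPase inhibition seen as more IP1 and lower FRET ratio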
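CHO-M1, 2000 cells/well, cultured 16–30 h; cpd up to 46 uM; carbachol (50 uM solution, stimulation buffer w/ 50 mM LiCl, pH 7.4), 30 min 37C; IP-One TR-FRET, 10 min RT; Ex 320/Em 665, 620; Hill-fit AC50.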
PNC assembly inh – perinucleolar compartment assembly inhibition | PC3M PTB-GFP, PNC prevalence imaging, 16 h; stronger effect = lower value | activity change (PNC), negative = inhibition, % at 10 µM | 140,000 compounds, 3.1% hits | AID 2417;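 active = readout at or below -70, meaning at least 70% loss of cells showing the perinucleolar compartment, a nuclear body marking cancer cells; inconclusive = readout between -30 and a set limit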;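 also: plate controls were DMSO wells for no effect and camptothecin positive control wells for full effect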
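Compounds are pinned in duplicate onto adhered PC3M cells stably expressing GFP-tagged PTB and incubated 16 h at 37 C. Cells are then fixed, nuclei stained with Hoechst, and PNC-positive cells counted.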
The depositor's hits bear a star; ? = inconclusive; / = no result shown; [ ] = another dose, or the depositor's remark. Unless noted, calls follow the shape of the dose curve; as a rule, active = well fitted curve in the direction sought with a large enough effect; inconclusive = small, poorly fitted or top-dose-only effect, or another doubt; inactive = no such curve, though single readings can be large; an effect the other way counts as inactive or inconclusive. Unless noted, % is scaled to controls: 0 for no effect and ±100 for the full control effect.

SMILES | ALOX12 inhib | HPGD block | ALDH1A1 block | IMPase Li inh | IMPase inh | PNC assembly inh
Cc1cccc(CSc2nnnn2-c2ccccc2)c1 | 3.4% | -18.0% | ? | 12.6%[38.3 µM] | 0.8 | ?
CCOC(=O)C1=C(C)Nc2ncnn2C1c1cccnc1 (centres undefined) | 1.7% | -4.9% | 7.7% | -7.0%[38.3 µM] | 0.2 | ?
Nc1nc(O)c2ncn([C@H]3CC[C@@H](CO)O3)c2n1 | -2.0% | -13.9% | 4.5% | -7.2% | / | /
COc1cccc(OCCNC(=O)CSc2ccc(C(F)(F)F)cc2[N+](=O)[O-])c1 | -0.3% | -25.0% | 31.6µM* | 5.3% | / | -9.3
CCOC(=O)C1=C(CSc2nc(C)cc(C)c2C#N)OC(N)=C(C#N)C1c1ccccc1 (centres undefined) | ? | ? | 10µM* | 14.3%[38.3 µM] | 1.6 | 17.3
CC(C)(Oc1ccc(Cl)cc1)C(=O)NCc1ccco1 | -24.9% | -21.0% | 12.6µM* | 20.9%[38.3 µM] | -3.1 | ?
CC(=O)NC(Cc1ccc(F)cc1)C(=O)NC1CCN(c2nnnn2-c2ccccc2)CC1 (centres undefined) | -0.7% | -13.1% | 1µM* | 34.4%[38.3 µM] | -3.4 | -1.2
COc1ccccc1-c1nccc(NCc2cccnc2)n1 | / | / | ? | 11.2% | / | /
O=C(/C=C/Sc1ccccc1)c1ccccc1 | -1.6% | ? | 7.94µM* | -1.6%[38.3 µM] | 3.3 | ?
C=CCn1c(O)c(N=NC(=S)Nc2ccc(OC)c(Cl)c2)c2ccccc21 | 6.0% | -19.1% | 22.4µM* | -1.8% | / | -17.9
CC(C)(C)C1=C[C@@H](CO)C[C@@H](CO)C1 | 1.0% | -11.4% | 28.2µM* | 15.9%[38.3 µM] | -1.8 | ?
S=c1[nH]nc(CSCc2ccccc2Cl)n1-c1ccccc1 | -10.8% | ? | 4.47µM* | -16.6%[38.3 µM] | 5.8 | -7.8
CC(Sc1nnc(Nc2ccccc2)s1)C(=O)Nc1nc(-c2ccccc2)cs1 (centres undefined) | / | / | -1.5% | 1.6% | / | /
Cc1ccc(Nc2nc(N)nc(CN3CCN(Cc4ccc5c(c4)OCO5)CC3)n2)cc1Cl | -3.4% | 0.6% | ? | 25.8%[38.3 µM] | -7.8 | -13.2
CC(=O)Nc1nc(-c2ccccc2)c(-c2ccccc2)o1 | 1.6% | -15.3% | ? | 1.7% | / | -9.2
CC1CCC2C(=O)N3C(CCC(C)C3c3ccccc3Br)C(=O)N2C1c1ccc(C#CCN(C)C)cc1 (centres undefined) | / | / | 3.55µM* | / | / | /
Oc1ccc(-c2cn3c(n2)SCC3)cc1O | -14.3% | 2.24µM* | 6.31µM* | 26.6%[38.3 µM] | ? | -16.0
CCCC(=O)N(C)c1nnc(-c2ccc(OC)cc2)s1 | -0.5% | -17.1% | 28.2µM* | -19.9%[38.3 µM] | -3.7 | -8.2
COCCNc1ccnc(-c2c(C)noc2C)n1 | 0.0% | -4.7% | 12.2% | -7.5% | / | /
NNC(=O)CSCc1nc(-c2ccccc2)cs1 | / | / | -4.2% | / | / | /
CCCn1c(C)nc2c(N3CCOCC3)nc(C)nc21 | -1.2% | -3.7% | -1.2% | -9.2% | / | /
CC(=O)NC1Sc2ccccc2N=C1c1ccccc1 (centres undefined) | -28.1% | ? | 25.1µM* | 7.4%[38.3 µM] | 2.0 | 9.1
O=C1NCCCC2c3cc(O)c4ccccc4c3OC12N1CCCCC1 (centres undefined) | -24.9% | -11.0% | ? | -2.2%[38.3 µM] | ? | ?
O=C(NCc1cccs1)c1ccc(N2CCCCC2)nc1 | 3.0% | 15.8µM* | 12.6µM* | -6.2%[38.3 µM] | -5.9 | -11.8
O=c1oc2ccccc2c(O)c1/C=N/c1nc(-c2ccc(O)c(O)c2)cs1 | -13.9%[11.4 µM] | -24.2% | 3.55µM* | -14.7% | / | /
SMILES | ALOX12 inhib | HPGD block | ALDH1A1 block | IMPase Li inh | IMPase inh | PNC assembly inh
Cc1nc(N2CCCCC2)c2sc(=S)n(C)c2n1 | -4.7% | -4.4% | 1.5% | 9.7%[38.3 µM] | -5.0 | -26.9
Cc1ccccc1NN1C(=O)C=CC1=O | 2.0% | -2.1% | 4.3% | 10.5%[38.3 µM] | -2.4[1.84 µM] | ?
CCOc1ccccc1N1CC(C(=O)Nc2c(C)n(C)n(-c3ccccc3)c2=O)CC1=O (centres undefined) | / | / | ? | 4.6% | / | /
CC(C)c1nc2sc3c(=O)[nH]c(=S)[nH]c3c2c2c1CCC2 | -11.1% | 15.8µM* | ? | ? | / | 41.9
CCOc1ccc(NC(=O)NCc2ccco2)cc1 | / | / | 6.2% | 3.3% | / | /
O=C1CC(c2ccccc2)CC(=O)C1Sc1ccc(Cl)cc1 (centres undefined) | -3.0% | ? | ? | -2.4% | / | -1.0
